The values below come from PubChem BioAssay.

A word on the inhibition: it is the relative decrease from the control value, in per cent.

Each structure is given as a SMILES string. A number with no mark means an inactive call. For some of these results: Results with a measured potency or affinity are listed apart. Active and inactive are the calls of the source. Unless noted, the rule behind the calls is not given here.

Test [1] is described as follows: antimalarial activity against Dd2 strain (AID 2302;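 active = growth inhibition above 50% at the single 2 µM test dose, taken to imply half-maximal potency below 2 µM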;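 note: 0% = DMSO untreated growth and 100% = chloroquine plus artemisinin killed control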). To be noted: P. falciparum Dd2 in RBCs, LDH growth readout, 72 h; at 2 µM; hits give high values.
The nature of test [2]: HepG2 cytotoxicity, primary screen, cytotoxicity control for P. falciparum antimalarial project, cell-based, ATP luminescence (AID 2303;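 active = inhibition above 50%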;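 note: 0% = DMSO wells and 100% = digitonin-killed cells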). To be noted: HepG2 viability, 24-48 h, at 10 µM, hits give high values.
Test [3] has as its target L-lactate dehydrogenase (Plasmodium falciparum (isolate CDC / Honduras)) (UniProt Q27743). Put plainly: PfLDH activity inhibition – cell lysate, 3D7 strain, counter-screen for P. falciparum growth inhibition project (AID 2304).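 Note: 0% = vehicle and 100% = reference inhibitor.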 To be noted: P. falciparum 3D7 crude extract, LDH APAD/NBT absorbance; at 2 µM; hits give high values.
Test [4] in a line: inhibition of 3D7 malaria parasite growth – strain 3D7 (AID 2306).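 Note: 0% = DMSO wells and 100% = chloroquine plus artemisinin control wells.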 To be noted: P. falciparum 3D7 erythrocytic growth, LDH absorbance, 72 h; at 2 µM; hits give high values.
Test [5] deals with Calcium-dependent protein kinase 1 (Plasmodium falciparum (isolate 3D7)) (UniProt P62344). The test can be described thus: PfCDPK1 kinase inhibitors, biochemical, TCAMS library (AID 1159585; cut-off not given, nearly all actives have IC50 up to about 0.98 µM;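 note: inhibitors leave more ATP so luminescence rises with inhibition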). The conditions noted are these: recombinant PfCDPK1, Kinase-Glo ATP depletion luminescence. On the technique in general: In Kinase-Glo more light means more ATP remaining.
Calcium-dependent protein kinase 1 (Plasmodium falciparum (isolate 3D7)), sequence (P62344 whole entry, looked up): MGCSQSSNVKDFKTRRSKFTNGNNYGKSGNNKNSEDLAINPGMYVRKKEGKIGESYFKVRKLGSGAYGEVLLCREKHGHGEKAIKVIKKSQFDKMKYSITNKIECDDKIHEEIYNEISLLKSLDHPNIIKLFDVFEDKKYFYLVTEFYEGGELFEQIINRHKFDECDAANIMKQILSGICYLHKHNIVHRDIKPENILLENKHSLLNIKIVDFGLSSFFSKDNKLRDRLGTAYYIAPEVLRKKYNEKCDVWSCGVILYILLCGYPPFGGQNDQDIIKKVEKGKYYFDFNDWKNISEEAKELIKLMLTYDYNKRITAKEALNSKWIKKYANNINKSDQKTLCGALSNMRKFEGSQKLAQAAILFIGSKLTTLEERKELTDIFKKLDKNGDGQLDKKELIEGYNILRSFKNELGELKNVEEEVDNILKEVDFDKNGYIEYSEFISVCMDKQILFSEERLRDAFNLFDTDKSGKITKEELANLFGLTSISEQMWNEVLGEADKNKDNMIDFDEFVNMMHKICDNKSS
Test [6] deals with Plasmodium falciparum protein kinase 6 (PK6, PF3D7_1337100) (UniProt Q8IDW1). The test can be described thus: PfPK6 kinase inhibitors, biochemical, TCAMS library (AID 1159586). The conditions noted are these: recombinant PfPK6, Kinase-Glo ATP depletion luminescence.
Plasmodium falciparum protein kinase 6 (PK6, PF3D7_1337100), sequence (Q8IDW1 1-305): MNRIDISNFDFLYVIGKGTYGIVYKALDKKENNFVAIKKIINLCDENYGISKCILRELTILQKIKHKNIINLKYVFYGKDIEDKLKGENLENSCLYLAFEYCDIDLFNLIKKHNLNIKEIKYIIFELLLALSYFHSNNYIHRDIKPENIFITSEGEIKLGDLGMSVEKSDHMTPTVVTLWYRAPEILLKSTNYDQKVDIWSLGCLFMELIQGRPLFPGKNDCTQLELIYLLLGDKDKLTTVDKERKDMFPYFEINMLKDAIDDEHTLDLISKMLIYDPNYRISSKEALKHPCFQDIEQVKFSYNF
Test [7] has as its target Protein kinase 7 (PK7), Plasmodium falciparum 3D7 (PF3D7_0213400) (UniProt Q7YTF7). The test can be described thus: inhibition of Plasmodium PK7 catalytic activity – biochemical, TCAMS antimalarial set, Kinase-Glo luminescence (AID 1159587). The conditions noted are these: recombinant PfPK7, Kinase-Glo ATP depletion luminescence.
The target in test [8] is Calcium-dependent protein kinase 4 (Plasmodium falciparum (isolate 3D7)) (UniProt Q8IBS5). The test can be described thus: PfCDPK4 kinase inhibitors, biochemical, TCAMS library (AID 1159588; cut-off not given, nearly all actives have IC50 up to about 0.91 µM). The conditions noted are these: recombinant PfCDPK4, Kinase-Glo ATP depletion luminescence.
Calcium-dependent protein kinase 4 (Plasmodium falciparum (isolate 3D7)), sequence (Q8IBS5 whole entry, looked up): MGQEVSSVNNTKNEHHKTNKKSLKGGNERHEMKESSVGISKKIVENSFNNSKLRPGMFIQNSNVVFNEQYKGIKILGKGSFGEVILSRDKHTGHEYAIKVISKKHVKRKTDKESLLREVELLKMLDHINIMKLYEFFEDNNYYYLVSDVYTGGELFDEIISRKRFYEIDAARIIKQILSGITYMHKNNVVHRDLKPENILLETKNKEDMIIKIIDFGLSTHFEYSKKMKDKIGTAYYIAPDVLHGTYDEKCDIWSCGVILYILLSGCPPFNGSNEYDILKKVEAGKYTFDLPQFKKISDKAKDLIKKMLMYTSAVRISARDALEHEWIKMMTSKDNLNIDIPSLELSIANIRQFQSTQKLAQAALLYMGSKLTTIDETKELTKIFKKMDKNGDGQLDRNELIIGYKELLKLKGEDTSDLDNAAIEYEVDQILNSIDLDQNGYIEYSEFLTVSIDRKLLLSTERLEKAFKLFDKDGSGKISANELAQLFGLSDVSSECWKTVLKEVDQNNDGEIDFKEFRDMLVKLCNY

L-lactate dehydrogenase (Plasmodium falciparum (isolate CDC / Honduras)), sequence (Q27743 whole entry, looked up): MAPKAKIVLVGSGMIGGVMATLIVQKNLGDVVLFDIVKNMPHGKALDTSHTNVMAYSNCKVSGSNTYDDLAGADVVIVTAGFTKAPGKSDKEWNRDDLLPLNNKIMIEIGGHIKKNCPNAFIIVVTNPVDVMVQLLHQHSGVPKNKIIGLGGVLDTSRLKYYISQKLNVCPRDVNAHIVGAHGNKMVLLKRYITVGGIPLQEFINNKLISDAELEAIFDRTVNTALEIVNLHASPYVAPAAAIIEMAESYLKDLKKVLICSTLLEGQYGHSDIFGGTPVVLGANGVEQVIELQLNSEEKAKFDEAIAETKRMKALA
Protein kinase 7 (PK7), Plasmodium falciparum 3D7 (PF3D7_0213400), sequence (Q7YTF7 1-343): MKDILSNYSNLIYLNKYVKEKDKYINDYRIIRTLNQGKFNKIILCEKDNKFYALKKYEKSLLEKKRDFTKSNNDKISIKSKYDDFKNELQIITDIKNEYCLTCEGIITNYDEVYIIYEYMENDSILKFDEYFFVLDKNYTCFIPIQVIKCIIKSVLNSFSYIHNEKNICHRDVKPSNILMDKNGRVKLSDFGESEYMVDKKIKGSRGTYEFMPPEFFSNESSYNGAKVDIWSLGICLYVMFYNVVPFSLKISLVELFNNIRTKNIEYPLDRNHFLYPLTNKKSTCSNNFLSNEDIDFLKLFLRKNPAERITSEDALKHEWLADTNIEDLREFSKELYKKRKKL

On to `COc1ccc2nccc(NN=Cc3cccc(F)c3)c2c1`, for which the growth inhibition in test [1] was 65% (active); in test [4] it was 102% (active). Moreover, the inhibition is 13% in test [2] and 2% in test [3]. For the same molecule, the outcome in test [5], in test [6], in test [7] and in test [8] was inactive.

As for `CC(C)N(Cc1cnc2nc(N)nc(N)c2n1)c1ccc(Cl)c(Cl)c1`, the growth inhibition in test [1] is 98% (active); in test [4] it was 101% (active). Moreover, the inhibition in test [2] is 63% (active); in test [3], -3%. Besides, the outcome in test [5], in test [6], in test [7] and in test [8] was inactive.

Regarding `COc1ccc(OCc2ccccn2)c(C2CCN(CCCCNC(=O)c3ccc(NC(=O)c4ccc(Cl)cc4)cc3)CC2)c1`, the growth inhibition was 71% (active) in test [1] and 98% (active) in test [4]. For the same molecule, the inhibition in test [2] was 18%; in test [3], 4%. The result in test [5], in test [6], in test [7] and in test [8] was inactive.

As for `Cc1[nH]c(C)c(-c2ccc(C(F)(F)F)cc2)c(=O)c1Br`, the growth inhibition in test [1] is 96% (active); in test [4], 98% (active). For the same molecule, the inhibition in test [2] was -5%; in test [3] it was -8%. Further, the result in test [5], in test [6], in test [7] and in test [8] was inactive.

Regarding `NC1CCN(c2nc(NCCCc3ccc(O)cc3)nc(NCc3cccc4ccccc34)n2)CC1`, the results for the growth inhibition in test [1] and in test [4] were 2% and 102% (active), respectively. The inhibition was 12% in test [2] and 6% in test [3]. Further, the outcome in test [5], in test [6], in test [7] and in test [8] was inactive.
